Bioassay records from PubChem.
USP28 block: inhibitors of human USP28 deubiquitinase. Q96RU2. purified USP28, Ub-rhodamine cleavage fluorescence, 30 min. inhibition, % at 25 µM. 47,000 compounds, 3% hits. AID 1645857
USP17 block: inhibitors of human USP17 deubiquitinase; inhibition, % at 50 µM; purified USP17, Ub-rhodamine cleavage fluorescence, 3 h; 47,000 compounds, 6.5% hits; A8MUK1
USP30 block: blocks human USP30 ubiquitin-rhodamine cleavage. purified USP30, Ub-rhodamine cleavage fluorescence. inhibition, % at 25 µM. 47,000 compounds, 5.3% hits. AID 1645860
USP10 inh: inhibitors of human USP10 deubiquitinase; Q14694; purified USP10, Ub-rhodamine fluorescence, 60 min; inhibition, % at 20 µM; 47,000 compounds, 1.1% hits
Target sequence (Q14694 whole entry, looked up): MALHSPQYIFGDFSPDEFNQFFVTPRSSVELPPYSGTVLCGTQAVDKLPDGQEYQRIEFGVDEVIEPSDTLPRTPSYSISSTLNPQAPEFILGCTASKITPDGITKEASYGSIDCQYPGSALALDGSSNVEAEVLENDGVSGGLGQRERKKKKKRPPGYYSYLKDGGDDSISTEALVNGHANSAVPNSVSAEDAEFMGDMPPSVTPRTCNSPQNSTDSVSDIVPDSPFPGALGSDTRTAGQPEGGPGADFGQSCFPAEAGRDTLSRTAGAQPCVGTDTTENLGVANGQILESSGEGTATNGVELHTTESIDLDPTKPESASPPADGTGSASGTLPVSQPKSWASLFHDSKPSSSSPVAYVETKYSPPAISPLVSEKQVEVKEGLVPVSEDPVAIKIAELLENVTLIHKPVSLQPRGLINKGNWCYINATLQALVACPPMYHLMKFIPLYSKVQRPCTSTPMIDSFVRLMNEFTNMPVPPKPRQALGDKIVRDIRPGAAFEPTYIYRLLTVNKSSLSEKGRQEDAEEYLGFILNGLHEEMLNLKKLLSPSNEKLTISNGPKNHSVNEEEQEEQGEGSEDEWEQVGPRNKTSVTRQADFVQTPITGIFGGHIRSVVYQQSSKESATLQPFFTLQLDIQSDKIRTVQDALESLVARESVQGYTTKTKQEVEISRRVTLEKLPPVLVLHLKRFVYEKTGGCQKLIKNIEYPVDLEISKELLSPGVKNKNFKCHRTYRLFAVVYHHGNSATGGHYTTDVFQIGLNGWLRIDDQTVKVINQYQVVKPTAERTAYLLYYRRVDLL
USP8 inh: inhibitors of human USP8 deubiquitinase; purified USP8, Ub-rhodamine cleavage fluorescence, 30 min; inhibition, % at 20 µM; 47,000 compounds, 4.2% hits
Hits are given with their value. Hits are enriched below; roughly 14% of the tested compounds scored in any of these assays. No stated cut-off is given here; in the data, active means inhibition above about 30%; inactive means the rest.

Screening O=C(CSc1nc2ccsc2c(=O)n1Cc1ccccc1)Nc1ccccc1C(F)(F)F returned USP17 block 55, USP10 inh inactive and USP8 inh inactive.
Screening Fc1ccc(OCCn2c(COc3ccccc3)nc3ccccc32)cc1 returned USP28 block inactive, USP17 block inactive, USP30 block inactive, USP10 inh inactive and USP8 inh inactive.
Cc1nc2ccn(Cc3ccco3)c(=O)c2cc1C(=O)NCc1cccs1 was read as USP28 block 30, USP17 block inactive, USP30 block inactive, USP10 inh inactive and USP8 inh inactive.
For COc1cccc(NC(=O)Cn2c(=O)cc(-c3ccccc3)c3c(C)nn(-c4ccccc4)c32)c1 the results were USP28 block inactive, USP17 block inactive, USP30 block inactive, USP10 inh inactive and USP8 inh inactive.
For Cc1ccc2c(c1)n(S(=O)(=O)c1ccc(F)cc1)c(=O)n2S(=O)(=O)c1ccc(F)cc1 the results were USP28 block inactive, USP17 block 33.0, USP30 block 34.8, USP10 inh inactive and USP8 inh inactive.
Cc1ccc2cc3c(nc2c1)OC(=O)N(Cc1ccco1)C3 was read as USP28 block inactive, USP17 block inactive, USP30 block inactive, USP10 inh inactive and USP8 inh inactive.
For COc1c([C@H](CC(C)C)OC(C)=O)ccc2c1C(=O)OCc1cc(C)cc(O)c1O2 the results were USP28 block inactive, USP17 block inactive, USP30 block inactive, USP10 inh inactive and USP8 inh inactive.
CCC(O)CNc1ncnc2c1sc1nc(C)c3c(c12)CC(C)(C)OC3 (centres undefined) was read as USP28 block inactive, USP17 block inactive, USP30 block inactive, USP10 inh inactive and USP8 inh inactive.
Screening Cc1cccc(CNC(=O)c2cc3occc3c(Nc3ccc(F)cc3)n2)c1 returned USP28 block inactive, USP17 block inactive, USP30 block inactive, USP10 inh inactive and USP8 inh inactive.
For CC1=C(C(=O)Nc2ccc(C)cc2)C(c2ccncc2)n2c(nc3ccccc32)N1 (centres undefined) the results were USP28 block inactive, USP17 block inactive, USP30 block inactive, USP10 inh inactive and USP8 inh inactive.
Screening CC1(C)O[C@@H](C2CCNCC2)C2CC1C[C@H](O)[C@@]2(C)O (some centres undefined) returned USP28 block inactive, USP17 block inactive, USP30 block inactive, USP10 inh inactive and USP8 inh inactive.
Screening O=C(Nc1ccc(S(=O)(=O)N2CCCC2)cc1)c1ccccc1-n1cnnn1 returned USP28 block inactive, USP17 block inactive, USP30 block inactive, USP10 inh inactive and USP8 inh inactive.
Screening O=C(c1ccccc1F)N1CCC(c2[nH]nc3nccnc23)CC1 returned USP28 block inactive, USP17 block inactive, USP30 block 35.4, USP10 inh inactive and USP8 inh inactive.
COc1ccc(C(C)=O)c2cc(C#N)oc12 was read as USP28 block inactive, USP17 block 30, USP30 block inactive, USP10 inh inactive and USP8 inh inactive.
Cc1cccc(NC(=O)Nc2nnc(CC(=O)NCc3ccccc3)s2)c1 was read as USP28 block inactive, USP17 block 72.6, USP30 block inactive, USP10 inh inactive and USP8 inh inactive.
For Cc1cccc(C)c1NC(=O)c1c(C)sc2c(=O)n(C(C)C)cnc12 the results were USP28 block inactive, USP17 block inactive, USP30 block inactive, USP10 inh inactive and USP8 inh inactive.
COc1ccc(C)cc1NC(=O)C(Sc1nnc(C2CC2)n1Cc1ccccc1)c1ccccc1 (centres undefined) was read as USP28 block 30, USP17 block inactive, USP30 block 37, USP10 inh inactive and USP8 inh inactive.
Cc1cc(-c2ccc(C)c(S(=O)(=O)CCC(=O)N3CCCCC3)c2)on1 was read as USP28 block inactive, USP17 block inactive, USP30 block inactive, USP10 inh inactive and USP8 inh inactive.
For O=C(Nc1cnc(N2CCCC2)nc1)C1CC1 the results were USP28 block inactive, USP30 block inactive, USP10 inh inactive and USP8 inh inactive.
Screening Cc1csc(SCc2cc(=O)c(OC(=O)c3cccc(F)c3)co2)n1 returned USP28 block inactive, USP17 block inactive, USP30 block inactive, USP10 inh inactive and USP8 inh 61.
CC(C)c1ccc(N2CCN(CC3CCCCC3)C2=O)cc1 was read as USP28 block inactive, USP17 block inactive, USP30 block inactive, USP10 inh inactive and USP8 inh inactive.
CN1CC[C@@]2(C(=O)N3CCCC3)CCN(C(=O)c3ccccc3)CC[C@@H]12 was read as USP28 block inactive, USP17 block inactive, USP30 block inactive, USP10 inh inactive and USP8 inh inactive.
`CC1CN(C(=O)NC2CCCCC2)Cc2ccccc2N1C` (centres undefined) gave USP28 block inactive, USP17 block inactive, USP30 block inactive, USP10 inh inactive and USP8 inh inactive.
`Cc1cc(C)cc(-c2nc(SCC(=O)N3CCCC3)c3c(=O)n(C)c(=O)n(C)c3n2)c1` gave USP28 block inactive, USP30 block 36, USP10 inh inactive and USP8 inh inactive.
`CS(=O)(=O)c1cccc(N2CCN(CC3CC3)C2=O)c1` gave USP28 block 33, USP17 block inactive, USP30 block inactive, USP10 inh inactive and USP8 inh inactive.
`O=C(c1cccnc1)N1CCCC1c1nnn2cc(-c3cccc(F)c3)ccc12` (centres undefined) gave USP28 block inactive, USP17 block inactive, USP30 block inactive, USP10 inh inactive and USP8 inh inactive.
`Cc1nn(C)c(C)c1CNC(=O)C1CCN(c2nnc3ccc(C(F)(F)F)cn23)CC1` gave USP28 block 38, USP17 block inactive, USP30 block inactive, USP10 inh inactive and USP8 inh inactive.
Screening O=C(Cn1cc(S(=O)(=O)Cc2ccc(Cl)cc2)c2ccccc21)N1CCCCC1 returned USP28 block inactive, USP17 block inactive, USP30 block 75, USP10 inh inactive and USP8 inh inactive.
For CC(C)n1nccc1-c1cnc(CC2CCN(S(C)(=O)=O)CC2)cn1 the results were USP28 block inactive, USP17 block inactive, USP30 block 31, USP10 inh inactive and USP8 inh inactive.
Screening CC1Oc2ccc(NC(=O)c3cccc(S(=O)(=O)N4CCc5ccccc5C4)c3)cc2NC1=O (centres undefined) returned USP28 block inactive, USP17 block 31, USP30 block inactive, USP10 inh inactive and USP8 inh inactive.
`CN1C(=O)COc2ccc(NC(=O)c3cc(-c4ccccc4)on3)cc21` gave USP28 block inactive, USP17 block 73.9, USP30 block inactive, USP10 inh inactive and USP8 inh inactive.
Screening COc1cccc2c(C)nc(NC3=NCN(CCc4ccccc4)CN3)nc12 returned USP28 block inactive, USP17 block inactive, USP30 block 33.4, USP10 inh inactive and USP8 inh inactive.
`Cc1ccc(-c2cc(C(F)F)n3ncc(C(=O)N(C)Cc4c(C)nn(C)c4C)c3n2)cc1` gave USP28 block inactive, USP17 block inactive, USP30 block inactive, USP10 inh inactive and USP8 inh inactive.
For COc1ccc(N2CCN(c3nc4c(c(=O)[nH]c(=O)n4C)n3CCSc3ncccn3)CC2)cc1 the results were USP28 block inactive, USP17 block inactive, USP30 block inactive, USP10 inh inactive and USP8 inh inactive.
For Cc1cc(C)c(COc2ccc3c(c2C)OC(C)(C)CC3=O)c(C)c1 the results were USP28 block inactive, USP17 block inactive, USP30 block 30, USP10 inh inactive and USP8 inh inactive.
